# From article PMC5540273 (PLoS ONE, 2017)
# Columns and labels:
# Conditions in all cases: concentration: 1 μM, replicates: in singlicate; n = 1
# TSSK3 = test system: TSSK3
# TTK = test system: TTK
# TXK = test system: TXK
# [1] = test system: TYK2(JH1domain-catalytic)
# [2] = test system: TYK2(JH2domain-pseudokinase)
# TYRO3 = test system: TYRO3
# ULK1 = test system: ULK1
# ULK2 = test system: ULK2
# ULK3 = test system: ULK3
# VEGFR2 = test system: T1, VEGFR2
# T1 construct: gene KDR
# VPS34 = test system: T2, VPS34
# T2 construct: gene PIK3C3
# VRK2 = test system: VRK2
# WEE1 = test system: WEE1
# WEE2 = test system: WEE2
# WNK1 = test system: WNK1
# WNK2 = test system: WNK2
# WNK3 = test system: WNK3
# WNK4 = test system: WNK4
# YANK1 = test system: T3, YANK1
# T3 construct: gene STK32A
# YANK2 = test system: T4, YANK2
# T4 construct: gene STK32B
# 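Also: KINOMEscan kinase panel screen.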
Structure (SMILES),%Inh (TSSK3),%Inh (TTK),%Inh (TXK),%Inh [1],%Inh [2],%Inh (TYRO3),%Inh (ULK1),%Inh (ULK2),%Inh (ULK3),%Inh (VEGFR2),%Inh (VPS34),%Inh (VRK2),%Inh (WEE1),%Inh (WEE2),%Inh (WNK1),%Inh (WNK2),%Inh (WNK3),%Inh (WNK4),%Inh (YANK1),%Inh (YANK2)
COc1ccc(Nc2ncc(C#N)c(Nc3ccccc3C(N)=O)n2)cc1N1CCN(C)CC1.Cl [GSK1558669],79%,99.5%,84%,99.8%,99.7%,35%,100%,100%,100%,100%,43%,0%,99.8%,100%,66%,31%,4%,0%,93.5%,68%
Cc1cccc(-c2nc(-c3ccc(S(C)(=O)=O)cc3)sc2-c2ccncc2)c1,0%,20%,0%,2%,3%,0%,0%,0%,0%,0%,12%,0%,0%,7%,0%,0%,0%,0%,0%,23%
O=c1cc(N2CCOCC2)nc2n(Cc3cccc(F)c3)ccn12 [GSK2297430],0%,0%,4%,13%,2%,12%,0%,0%,0%,0%,93.9%,0%,0%,9%,0%,12%,8%,3%,7%,14%
C[C@@H](Oc1cc(-n2cnc3ccc(NC(=O)NC(C)(C)C)cc32)sc1C(N)=O)c1ccccc1Cl [GSK346294],21%,0%,0%,8%,0%,0%,0%,0%,15%,3%,0%,5%,5%,12%,14%,25%,33%,0%,0%,0%
COCCNC(=O)c1ccc(-c2cc(C(=O)NC3CC3)cc(F)c2C)cc1 [GW868318],24%,0%,18%,9%,33%,21%,46%,37%,47%,16%,9%,37%,3%,5%,31%,0%,23%,21%,1%,25%
NS(=O)(=O)CCc1cccc(Nc2nccc(-c3c(-c4cccc(NC(=O)c5c(F)cccc5F)c4)nn4ccccc34)n2)c1 [GSK336735],23%,26%,90.1%,98.7%,18%,100%,0%,0%,3%,90%,0%,0%,0%,0%,0%,6%,18%,12%,23%,77%
CN1c2ccc(NCc3ccc(F)cc3)cc2-c2c(cnn2C)S1(=O)=O,0%,0%,0%,0%,12%,16%,0%,0%,0%,4%,0%,0%,0%,0%,42%,5%,8%,0%,0%,3%
O=C1Cc2cc(Nc3nc(NCc4cccc(S(=O)(=O)C(F)(F)F)c4)ncc3C(F)(F)F)ccc2N1,9%,0%,4%,25%,0%,3%,3%,26%,12%,0%,0%,23%,0%,0%,0%,6%,0%,0%,0%,0%
Cl.Oc1cccc(Nc2ccnc3cc(-c4ccncc4)ccc23)c1 [GW494601],6%,39%,97.6%,93.1%,49%,82%,0%,0%,31%,95.4%,34%,6%,10%,7%,0%,13%,41%,46%,33%,12%
